Several values for one entry are separate records, joined by “and”; a condition that tells them apart may be missing. Equal values may be shown once. In all, about 5,500 compounds went through this assay and about 2,000 (36%) were called active. Not shown: some 18% with an inconclusive outcome. Rule as the data show it: active = normalized growth mostly below about 0.91 (no sharp cut-off); inconclusive = no clear call, values can overlap the other calls; inactive = mostly above about 0.92. Some of the results follow.
Assay: chemical genetic growth profiling, strain panel (AID 1159580);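 also: tested at 20 µM; growth read once vehicle control cultures reached saturation at 30 °C; 1 = growth at the plate median or of vehicle wells; lower values mean less growth of the strain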
Settings: S. cerevisiae deletion strains, growth OD

Measured: normalized growth

CC1(C)O[C@@H]2CC3C4C[C@H](F)C5=CC(=O)C=CC5(C)C4C(O)CC3(C)[C@]2(C(=O)CO)O1 (stereo partly drawn)
inactive: locus YAL013W, strain DEP1, stronger effect = lower value 1.02 | locus YAL021C, strain ccr4, stronger effect = lower value 1 | locus YAL026C, strain drs2, stronger effect = lower value 0.993 | locus YAL030W, strain snc1, stronger effect = lower value 0.992 | locus YBL061C, strain skt5, stronger effect = lower value 0.979 | locus YBR009C, strain hhf1, stronger effect = lower value 1.01 | locus YBR021W, strain FUR4, stronger effect = lower value 1.02 | locus YBR023C, strain chs3, stronger effect = lower value 0.987 | locus YBR171W, strain sec66, stronger effect = lower value 0.985 | locus YBR229C, strain ROT2, stronger effect = lower value 1.02 | locus YBR231C, strain swc5, stronger effect = lower value 1 | locus YBR279W, strain paf1, stronger effect = lower value 0.976 | locus YCL011C, strain gbp2, stronger effect = lower value 0.982 | locus YCL016C, strain dcc1, stronger effect = lower value 0.96 | locus YCL029C, strain bik1, stronger effect = lower value 0.989 | locus YCL069W, strain vba3, stronger effect = lower value 0.995 | locus YCR088W, strain abp1, stronger effect = lower value 0.992 | locus YDL005C, strain med2, stronger effect = lower value 0.973 | locus YDL035C, strain GPR1, stronger effect = lower value 1.02 | locus YDL040C, strain nat1, stronger effect = lower value 0.983 | locus YDL074C, strain BRE1, stronger effect = lower value 1.04 | locus YDL101C, strain DUN1, stronger effect = lower value 1.02 | locus YDL134C, strain PPH21, stronger effect = lower value 1.02 | locus YDL185W, strain tfp1, stronger effect = lower value 0.991 | locus YDL192W, strain arf1, stronger effect = lower value 1.01 | locus YDR001C, strain nth1, stronger effect = lower value 0.983 | locus YDR069C, strain doa4, stronger effect = lower value 1 | locus YDR101C, strain arx1, stronger effect = lower value 1 | locus YDR137W, strain rgp1, stronger effect = lower value 1 | locus YDR159W, strain sac3, stronger effect = lower value 0.982 | locus YDR162C, strain NBP2, stronger effect = lower value 1.01 | locus YDR195W, strain ref2 0.997 | locus YDR297W, strain sur2, stronger effect = lower value 1 | locus YDR318W, strain mcm21, stronger effect = lower value 0.996 | locus YDR334W, strain swr1, stronger effect = lower value 0.985 | locus YDR335W, strain msn5, stronger effect = lower value 0.975 | locus YDR388W, stronger effect = lower value 0.99 | locus YDR392W, strain spt3, stronger effect = lower value 0.917 | locus YDR502C, strain sam2, stronger effect = lower value 0.991 | locus YEL003W, strain gim4, stronger effect = lower value 1.02 | locus YEL037C, strain rad23, stronger effect = lower value 0.979 | locus YEL061C, strain CIN8 (second series), stronger effect = lower value 0.987 | locus YEL061C, strain CIN8, stronger effect = lower value 1.01 | locus YER015W, strain faa2, stronger effect = lower value 0.996 | locus YER016W, strain bim1, stronger effect = lower value 0.971 | locus YER110C, stronger effect = lower value 0.988 | locus YER111C, strain swi4, stronger effect = lower value 0.975 | locus YER155C, strain BEM2 (second series), stronger effect = lower value 1.01 | locus YER155C, strain BEM2, stronger effect = lower value 1.01 | locus YER167W, strain BCK2, stronger effect = lower value 1.01 | locus YFR010W, strain ubp6, stronger effect = lower value 1.01 | locus YGL078C, strain dbp3, stronger effect = lower value 0.979 | locus YGL086W, strain mad1, stronger effect = lower value 1.01 | locus YGL167C, strain pmr1, stronger effect = lower value 0.996 | locus YGL173C, strain kem1, stronger effect = lower value 1 | locus YGL227W, strain vid30, stronger effect = lower value 0.988 | locus YGL240W, strain doc1, stronger effect = lower value 1.02 | locus YGL248W, strain PDE1, stronger effect = lower value 1.03 | locus YGL253W, strain hxk2, stronger effect = lower value 0.959 | locus YGR135W, strain pre9, stronger effect = lower value 0.98 | locus YGR252W, strain gcn5, stronger effect = lower value 0.984 | locus YHR013C, strain ard1, stronger effect = lower value 0.957 | locus YHR027C, strain rpn1, stronger effect = lower value 0.99 | locus YHR030C, strain SLT2, stronger effect = lower value 1.01 and 1.02 | locus YHR079C, strain IRE1 (second series), stronger effect = lower value 0.99 | locus YHR079C, strain IRE1, stronger effect = lower value 1.02 | locus YHR094C, strain hxt1, stronger effect = lower value 0.98 | locus YHR129C, strain ARP1, stronger effect = lower value 1.02 | locus YHR142W, strain chs7, stronger effect = lower value 0.941 | locus YHR200W, strain rpn10, stronger effect = lower value 0.998 | locus YIL066C, strain RNR3, stronger effect = lower value 1.02 | locus YIL073C, strain SPO22, stronger effect = lower value 0.999 | locus YIL125W, strain kgd1, stronger effect = lower value 0.99 | locus YIR030C, strain dcg1, stronger effect = lower value 0.998 | locus YJL092W, strain hpr5, stronger effect = lower value 1 | locus YJL095W, strain BCK1 (second series), stronger effect = lower value 0.978 | locus YJL095W, strain BCK1, stronger effect = lower value 1.04 and 1.03 | locus YJL115W, strain asf1, stronger effect = lower value 0.974 | locus YJL129C, strain trk1, stronger effect = lower value 0.953 | locus YJL134W, strain LCB3, stronger effect = lower value 1.01 | locus YJL154C, strain vps35, stronger effect = lower value 0.976 | locus YJL164C, strain tpk1, stronger effect = lower value 0.972 | locus YJL166W, strain qcr8, stronger effect = lower value 1.02 | locus YJL168C, strain set2, stronger effect = lower value 0.993 | locus YJL187C, strain SWE1 (second series), stronger effect = lower value 1.02 | locus YJR043C, strain POL32, stronger effect = lower value 1.02 | locus YJR066W, strain TOR1, stronger effect = lower value 0.954 | locus YJR075W, strain HOC1, stronger effect = lower value 1.03
